Assay results from PubChem BioAssay AID493185 (National Center for Advancing Translational Sciences (NCATS), 2011).
The source made the active and inactive calls. Calls follow the shape of the dose curve; as a rule, active = well fitted activation curve with a large enough effect; inconclusive = small, poorly fitted or top-dose-only effect; inactive = no such curve, though single readings can be large or run the other way.

Assay: Counterscreen for Identifying a Potential Treatment of Ataxia-Telangiectasia: Hit Validation; as to activation: 0% is about no effect
Details: cell-free AlphaLISA/AlphaScreen artifact counterscreen, PBS only, no cells; series mostly up to 76.9 µM; activation: at the top concentration
In short: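 Cell-free AlphaLISA counterscreen: compounds (up to 76.7 uM final) in PBS with detection mix of anti-pKAP1 and anti-KAP1 antibodies on donor/acceptor beads plus lysis buffer, incubated 6 hr at 25C before AlphaScreen read.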
Potency is read from the fitted curve at half-maximal effect.

SMILES	activation	Potency
Cc1cc(C)c2c(Cn3ccnc3)cc(=O)oc2c1	6.77% (inactive)	
COc1ccc(N(C)S(=O)(=O)c2cccc(C(=O)OCC(=O)NCc3ccccc3OC)c2)cc1	-12.8% (inactive)	
CCn1c(=NC(=O)CN2C(=O)CCC2=O)sc2c(OC)ccc(OC)c21	-5.74% (inactive)	
CC(=O)/C(N=Nc1nc2c([nH]1)c(=O)n(C)c(=O)n2C)=C(\C)O	-10% (inactive)	
CCC[C@H]1CCCC/C=C\CCCC(=O)OCCN1C(=O)OC(C)(C)C	-10.7% (inactive)	
CCc1oc(C(=O)OC)cc1CSC(=N)N	-1.54% (inactive)	
COc1ccc(-n2c(=S)[nH]c3ccccc3c2=S)cc1	-17.2% (inactive)	
COc1ccc(NC(=O)C2CC2)cc1OC1CCCC1	8.2% (inactive)	
Cc1nc(SCC(=O)Nc2cc(C(N)=O)cc(C(N)=O)c2)c2c(C)c(C)sc2n1		51.9 µM (active)
COc1ccc2c(c1)c(N=NC(N)=S)c(O)n2CC(=O)c1ccccc1	-3.76% (inactive)	
COC(=O)CCc1c(C)c(C(=O)c2cc(OC)c(OC)c(OC)c2)c2ccccn12	5.74% (inactive)	
FC(F)(F)c1cccc(OCC2CNC(=S)O2)c1 (configuration not stated)	-12.3% (inactive)	
Cc1ccc(C(=O)N/C(=C\c2ccco2)C(=O)NC2CCS(=O)(=O)C2)cc1 (configuration not stated)	-5.26% (inactive)	
Fc1ccc(C2=NOC(c3nnc(-c4ccccc4)o3)C2)cc1 (configuration not stated)	6.92% (inactive)	
COC(=O)c1cccc2c1-c1ccccc1/C2=N\NC(N)=O	-15.6% (inactive)	
CC(C)(C)n1nc2c(c1NC(=O)C1CC(=O)N(c3ccc(Cl)cc3)C1)CS(=O)(=O)C2 (configuration not stated)	-0.82% (inactive)	
COc1ccc(C2/C=C\CN(S(=O)(=O)c3ccc4ccccc4c3)CC(=O)N2Cc2ccc(F)cc2)cc1 (configuration not stated)	-14.6% (inactive)	
